PABP1 MLLE inh: blocks PAM2 peptide binding to the PABP1 MLLE domain | P11940 | GST-MLLE / FITC-PAM2 fluorescence polarization | inhibition, % at 20 µM | 360,000 tested, 0.36% active; in the data active = inhibition above about 35%, passing the limit was not always enough
CRFR2-BP antag: CRF-BP/CRF-R2 complex antagonism; HEK293 CRF-R2/CRF-BP, CRF-induced calcium fluorescence; 350,000 tested, 0.59% active; inhibition, % at 11.8 µM;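 active = inhibition of the ligand-induced calcium signal above about 50% at the single tested concentration, limit read from the data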
eIF4H FP inh: inhibitors of RNA binding by human eIF4H. Q15056. inhibition, % at 35 µM. eIF4H fluorescence polarization binding assay. 290,000 tested, 0.94% active. AID 2012;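 also: calls also rest on retests at 20 µM and on dose response follow-up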
PABP FP inh: blocks human PABP binding to poly(A) RNA. inhibition, % at 35 µM. 290,000 tested, 1% active. fluorescence polarization. AID 2014;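 also: calls also rest on retests at 20 µM and on dose response follow-up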
PHOSPHO1 block: PHOSPHO1 (human) inhibition; 290,000 tested, 1.1% active; inhibition, % at 13.3 µM; recombinant PHOSPHO1, absorbance phosphatase assay; in the data active = inhibition above about 60%
Target sequence (Q8TCT1 whole entry, looked up): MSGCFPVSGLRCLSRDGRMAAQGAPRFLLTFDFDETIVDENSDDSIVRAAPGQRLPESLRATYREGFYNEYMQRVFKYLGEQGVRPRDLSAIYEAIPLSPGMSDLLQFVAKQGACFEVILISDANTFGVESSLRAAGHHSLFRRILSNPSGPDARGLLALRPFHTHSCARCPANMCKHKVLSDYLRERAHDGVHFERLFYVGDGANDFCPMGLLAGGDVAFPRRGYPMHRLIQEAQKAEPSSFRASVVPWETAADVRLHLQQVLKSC
Hits are given with their value; – = inactive; ? = inconclusive; · = no result given; + = active, no number; ! = not confirmed by another sample. Compounds with a hit are over-represented: about 2.6% of the library has one in this group of screens. Unless noted, no rule for the calls is given here.

SMILES | PABP1 MLLE inh | CRFR2-BP antag | eIF4H FP inh | PABP FP inh | PHOSPHO1 block
Cc1ccc(-n2c(C)cc(-c3csc(N)n3)c2C)cc1 | – | – | ? | – | –
COCCN(C(=O)Cc1cccs1)C(C(=O)NC1CCCC1)c1cc(OC)c(OC)c(OC)c1 (stereo not drawn) | – | – | – | – | 62
Cc1cccc(C(=O)NC(=S)NNC(=O)c2cccs2)c1 | – | – | – | – | 88
CCOC(=O)CCc1c(C)c2ccc(OCC(=O)N3CCOCC3)c(C)c2oc1=O | – | – | – | – | 62
Cc1cc(C)c2nc(NC(=O)c3ccc([N+](=O)[O-])o3)sc2c1 | – | – | – | – | –
CC(=O)Oc1ccccc1/C=C/c1nc2ccccc2c(=O)o1 | – | – | – | – | ·
CCOC(=O)N1CCC(N2C(=O)c3ccc(C(=O)NCCC(C)C)cc3C2=O)CC1 | – | – | – | – | –
COc1ccc(OCCC(=O)OCC(=O)NCc2ccco2)cc1 | – | – | – | – | –
Cc1ccccc1SCCNC(=O)c1ccccc1Br | – | – | – | – | 60
COc1ccc([N+](=O)[O-])cc1NC(=O)CCS(=O)(=O)c1ccc(Br)cc1 | – | – | 96.0 | – | –
CCOC(=O)c1sc(NC(=O)CSc2nc(C)cc(-c3ccccc3)n2)c(C#N)c1C | – | – | – | – | 88
COc1ccc(C2Nc3cccc4cccc(c34)N2)cc1 | – | – | – | – | –
Cc1sc(NC(=O)CSc2nnc(-c3ccc(F)cc3)o2)c(C#N)c1C | – | – | 66 | 65 | –
COc1ccc(CNC(=O)Nc2nnc([C@@H]3C[C@H](O)[C@@H](CO)O3)s2)cc1 | – | · | · | · | ·
CCc1ccc(-c2nc(CSCC(=O)N3CCN(c4ccccn4)CC3)c(C)o2)cc1 | 39 | – | – | – | –
Cc1ccc(-c2nc(CSCC(=O)N3CCN(c4ccccn4)CC3)c(C)o2)cc1 | – | – | – | – | –
CCCCOC(=O)Oc1ccc2c(=O)c(Oc3cc(C)cc(C)c3)coc2c1 | – | – | – | – | –
COc1ccc(S(=O)(=O)C(C#N)c2nc3ccccc3nc2N2CCCCC2)cc1 (stereo not drawn) | – | – | 97 | 103 | 100
Cn1c(COc2ccccc2)nnc1SCCN1CCOCC1 | – | – | – | – | –
CCCN(CC(=O)Nc1ccccc1OC)C(=O)Cn1c(=O)oc2ccccc21 | – | – | · | · | ·
O=C(/C=C/c1ccccc1[N+](=O)[O-])OCC(=O)N1CCN(c2ccccc2)CC1 | – | – | · | · | ·
CC(C)CC(=NNC(=O)c1ccncc1)c1cc(Cl)ccc1O | – | – | · | · | ·
Nc1n[nH]c2cc(=O)n(-c3ccc(Cl)cc3)nc12 | – | – | 99 | 83 | –
Cc1ccc(S(=O)(=O)N(CC(=O)O)Cc2ccco2)cc1 | – | – | 71.3 | 20.7 | –
COc1ccc(N=Nc2c(C)[nH]c3ccccc23)cc1 | – | – | · | · | ·
SMILES | PABP1 MLLE inh | CRFR2-BP antag | eIF4H FP inh | PABP FP inh | PHOSPHO1 block
C1C2CC3C1C3C2=NN=C1C2CC3C(C2)C13 | – | · | · | · | ·
OC(C#Cc1ccccn1)c1cccs1 (stereo not drawn) | – | – | – | – | 60
COc1ccc(CCC(=O)Nc2ccc(C)c(S(=O)(=O)N(C)C)c2)cc1OC | – | – | – | – | –
Cc1ccc(N2CC(C(=O)NC3CCC(C)CC3)CC2=O)cc1 (stereo not drawn) | – | 67 | – | – | –
O=C(O)c1ccc2[nH]c3c(c2c1)CSCC3 | – | – | 56 | – | –
CCOC(=O)C1=NN(c2cccc(C)c2)C2(S1)SC(C(C)=O)=C(C)N2c1ccccc1 (stereo not drawn) | – | – | – | – | 62
CCN(Cc1ccccc1)C(=O)CN1C(=O)COc2ccc(S(=O)(=O)NC3CCCC3)cc21 | – | – | – | – | 63
CC1(OC(=O)C2CCCC2)C(=O)C=C2C=C(c3ccsc3)N(CCCCO)C=C2C1=O (stereo not drawn) | – | – | – | – | –
c1ccc(-c2nc3cccnc3nc2-c2ccccc2)cc1 | – | – | · | · | ·
COc1ccc(OCCN2C(=O)c3ccccc3C2=O)cc1 | – | – | – | – | –
Cc1ccc(S(=O)(=O)N2C[C@H]3[C@H]4C(=O)N(c5ccccc5)C(=O)[C@H]4C[C@H](OC(=O)NCc4ccccc4F)[C@@]3(O)C2)cc1 | – | – | · | · | ·
COc1ccccc1NC(c1cccnc1)c1ccc2cccnc2c1O (stereo not drawn) | – | – | – | – | 63
CC(C)(CCC(=S)N1CCOCC1)c1ccccc1 | – | – | · | · | ·
O=C(Nc1ccccc1)c1cc(C2CCCCN2C(=O)c2cccs2)on1 (stereo not drawn) | – | · | · | · | ·
CC(=O)Nc1ccc(S(=O)(=O)Nc2nnc(CC(C)(C)C)s2)cc1 | 42.8 | – | – | – | –
COc1ccc2oc(=Nc3cc(F)ccc3F)c(C(N)=O)cc2c1 | – | – | + | 73 | –
Cc1cc2oc(=O)cc(CN3CCCCC3)c2cc1C | – | – | – | – | –
COc1ccc(NC(=O)C2(C)Cc3c(-c4cccc(C(N)=O)c4)ccnc3O2)cc1 (stereo not drawn) | – | · | · | · | ·
O=C(OCCCOC(=O)c1cc[n+]([O-])cc1)c1cc[n+]([O-])cc1 | – | – | – | – | 62
Cc1nc(SCc2nc3cc(Cl)c(F)cc3[nH]2)c2oc3ccccc3c2n1 | – | – | · | · | ·
COc1cccc(CN2CCN(Cc3cc(OC)c(OC)cc3[N+](=O)[O-])CC2)c1 | – | 64 | – | – | –
COc1ccc(N/N=C(\C#N)C(N)=O)cc1 | – | – | – | – | –
CC(C)c1ccc(CN2CCN(C(=O)CCl)CC2)cc1 | – | – | – | – | 62
Cc1oc(-c2ccc(Cl)cc2)cc1-c1nn2c(-c3ccco3)nnc2s1 | · | · | 64.4 | 55.9 | 92.3
CCNC(=O)C1(C)CCCN(Cc2cccc3c(OC)cc(C(=O)OCC)cc23)C1 (stereo not drawn) | – | · | · | · | ·
SMILES | PABP1 MLLE inh | CRFR2-BP antag | eIF4H FP inh | PABP FP inh | PHOSPHO1 block
CN(C)c1nc2n(c(=O)n1)C(C#N)CS2 (stereo not drawn) | 39.7 | – | – | – | –
O=C(N/N=C/c1sc(=O)n(-c2ccccc2)c1Cl)c1ccccc1 | – | – | 65 | + | –
N#Cc1c(SCC(=O)Nc2ccc(Cl)cc2Cl)sc2c(O)cc(=O)[nH]c12 | – | – | – | – | –
Cc1ccc(C)c(NC(=O)CSc2ncnc3nc[nH]c23)c1 | – | – | – | – | –
COc1cc(C(Nc2ccccn2)c2ccc3ccc(C)nc3c2O)cc(OC)c1O (stereo not drawn) | – | – | – | – | 73
COc1ccc(N2CCN(CC(=O)c3c[nH]c4ccccc34)CC2)cc1 | – | – | – | – | –
COC(=O)N/N=C/c1ccc(OC(=O)/C=C/c2ccco2)cc1 | – | – | ? | 25 | –
COc1ccc(C(=O)O)cc1NC(=S)NC(=O)/C=C/c1ccc(C(C)C)cc1 | 39 | – | – | – | –
COCc1n[nH]c(=S)n1-c1cccc2ccccc12 | – | – | – | – | 74
COc1ccc(/C=C/C(=O)NC(=S)NNC(=O)Cc2cccs2)cc1OC | – | – | – | – | 98
O=C(O)CCCC(=O)Nc1ccc(N2CCCC2)cc1 | – | – | 69 | – | –
ClCC(CNCc1ccccc1)c1ccccc1 (stereo not drawn) | – | – | · | · | ·
O=C(COC(=O)c1cccc([N+](=O)[O-])c1)NCC1CCCO1 (stereo not drawn) | – | – | + | 56 | –
CC1=C(C(=O)N(C)C)CC(CC(=O)NC2CCCCC2)C(=O)N1Cc1ccc(F)cc1 (stereo not drawn) | – | · | · | · | ·

Screening data deposited in PubChem BioAssay by Sanford-Burnham Center for Chemical Genomics.
